One may read the inhibition as the drop in the measured response relative to a control, in per cent.

Where “and” joins values, the source holds several entries; their conditions need not be identical. Equal values may be shown once. Out of some 340,000 compounds screened, about 1,000 (0.29%) were called active. Rule as the data show it: inconclusive = inhibition above about 27% without an active follow-up result; inactive = below that. The list is a sample of the results. Potency and affinity values are given separately.

This test is described as follows: NS1A inhibition, H1N1 influenza, cell based functional assay (AID 504329). As to conditions: percent inhibition, at 12.5 µM, hits give high values.
Take `c1ccc(CN2CCC(CNc3ncnc4ccccc34)C2)cc1` (stereo not given): the inhibition was -2.71% (inactive). As to `O=C(CN1C(=O)CCC1=O)Nc1nc(-c2ccc3ccccc3c2)cs1`, the inhibition was -4.5% (inactive). As to `O=C(Nc1nc(-c2ccccn2)cs1)C1CCCC1`, the inhibition was -0.49% (inactive).

Consider `O=C(CC1CC2CCC1C2)Nc1nc(-c2ccccn2)cs1` (stereo not given), for which the inhibition was -17.9% (inactive). As to `O=C(CN1C(=O)CCC1=O)Nc1nc(-c2cccs2)cs1`, the inhibition was -13.6% (inactive). On to `O=C(Nc1nc(-c2ccccn2)cs1)C1CC1`, for which the inhibition is 15.6% (inactive).

For `CC1(c2ccccc2)NC(=O)N(CC(=O)Nc2nc(-c3ccccn3)cs2)C1=O` (stereo not given), the inhibition was 17.7% (inactive). Then `O=C(CN1C(=O)C2CCCCC2C1=O)Nc1nc(-c2ccc(F)cc2)cs1` (stereo not given), with -0.75% (inactive); and `O=C(CCN1C(=O)C2CCCCC2C1=O)Nc1nc(-c2ccccc2)cs1` (stereo not given), with 12.8% (inactive); and `N#Cc1cc(-c2cccc(Cl)c2)c[nH]c1=O`, with 3.18% (inactive). Then `Cc1ccc(C(=O)Nc2cccc(C(=O)NCc3ccco3)c2)cc1`, with 0.66% (inactive); and `COc1ccc(C(=O)NCCSCc2cccc(Cl)c2)cc1OC`, with -9.42% (inactive); and `O=C(CCN1CCN(c2ccc(F)cc2)CC1)Nc1ccc(F)cc1`, with 8.96% (inactive).

On to `CC(C)(C)c1cc(C(=O)N2CCc3ccccc32)ccn1`, for which the inhibition was -21.7% (inactive). Then `CC(=O)Nc1sc(C)c(C)c1C(=O)OCC(=O)NC(C)c1ccccc1` (stereo not given), with -5.54% (inactive); and `Cc1ccc(S(=O)(=O)Nc2nc3ccccc3nc2NCC2CCCO2)cc1C` (stereo not given), with -0.91% (inactive). For the molecule `O=C1CC(c2ccc(O)cc2)Oc2cc(O)ccc21` (stereo not given), the inhibition was -6.8% (inactive).

Regarding `O=C(COc1ccccc1)N[C@@H]1c2ccccc2CC[C@H]1OCc1ccccc1`, the inhibition was -3.28% (inactive).

In the case of `CCN(CC)CCC(c1cc(OC)c(OC)c(OC)c1)c1c(OC)cc(OC)c2c(-c3ccccc3)cc(=O)oc12` (stereo not given), the inhibition is -1.61% (inactive). Then `COc1ccc(C(CCN2CCCC(C)C2)c2c(OC)cc(OC)c3c(-c4ccccc4)cc(=O)oc23)cc1` (stereo not given), with 10.3% (inactive). Then `COc1cc(OC)c2c(-c3ccccc3)cc(=O)oc2c1C(CCN1CCCC(C)C1)c1ccc2c(c1)OCO2` (stereo not given), with 17.6% (inactive); and `COc1ccc(C(CCN2CCCCC2)c2c(OC)cc(OC)c3c(-c4ccccc4)cc(=O)oc23)cc1` (stereo not given), with 3.17% (inactive). Then `COc1cc(OC)c2c(-c3ccccc3)cc(=O)oc2c1C(CCN1CCOCC1)c1ccc(N(C)C)cc1` (stereo not given), with 9.77% (inactive); and `CCN(CC)CCC(c1ccc2c(c1)OCO2)c1c(OC)cc(OC)c2c(-c3ccccc3)cc(=O)oc12` (stereo not given), with 15.2% (inactive); and `O=C(NCCc1ccccn1)c1ccc(NS(=O)(=O)c2ccc(F)cc2)cc1`, with -1.36% (inactive). Turning to `COc1cccc(OCC(=O)NNC(=O)c2ccc3ccccc3c2O)c1`, the inhibition was 3.46% (inactive). On to `CS(=O)(=O)N1N=C(c2ccco2)CC1c1ccco1` (stereo not given), for which the inhibition is 0.65% (inactive).

On to `CC(NC(=O)CN(c1cccc(C(F)(F)F)c1)S(=O)(=O)c1ccc(Cl)c([N+](=O)[O-])c1)c1ccccc1` (stereo not given), for which the inhibition was -1.19% (inactive). On to `N#Cc1ccc(C(=O)Nc2cccc3ccccc23)c(F)c1`, for which the inhibition is 4.06% (inactive). As to `CN1C(N)=NC(=O)/C1=C/c1ccc(OC(F)(F)F)cc1`, the inhibition is -2.53% (inactive). For `CCOC(=O)c1ccccc1NC(=O)CN(c1ccccc1OCC)S(C)(=O)=O` the value was 0.08% (inactive). Then `Cc1ccc(NC(=O)C2CCN(S(=O)(=O)c3ccc(C(C)(C)C)cc3)CC2)cc1S(=O)(=O)N1CCOCC1`, with -3.38% (inactive); and `CCCN(CCC)S(=O)(=O)c1ccc(NS(C)(=O)=O)cc1`, with -0.06% (inactive); and `O=C(O)c1ccc(S(=O)(=O)/N=C2\C=C(Nc3ccccc3F)C(=O)c3ccccc32)cc1`, with 14.7% (inactive). For `COC(=O)c1cc(NS(=O)(=O)c2cccs2)cc(NS(=O)(=O)c2cccs2)c1` the value was -13.7% (inactive); for `Cc1ccccc1NC1=C/C(=N\S(=O)(=O)c2ccc(C(=O)O)cc2)c2ccccc2C1=O`, 4.65% (inactive); for `Cc1ccc(Cl)cc1NC1=C/C(=N\S(=O)(=O)c2cccs2)c2ccccc2C1=O`, 17.4% (inactive) and 16.6% (inactive). For `COC(=O)c1ccccc1NC(=O)c1cccs1`, the inhibition was 11.6% (inactive). For `COC(=O)c1cccc(NS(=O)(=O)c2cccs2)c1C` the value was 1.41% (inactive); for `COc1ccccc1S(=O)(=O)Cc1ccc(C(=O)N2CCN(c3ccc(C)cc3)C(C)C2)o1` (stereo not given), 9.7% (inactive); for `CC(C)COC(=O)c1ccccc1C(=O)OCC(C)C`, 2.41% (inactive). Take `COC(=O)c1ccc2c(c1O)C(=O)c1ccccc1C2=O`: the inhibition is 4.41% (inactive). Consider `CCN(CC)c1ccc(O)c(C=Nc2ccc(C)c(C)c2)c1`, for which the inhibition was -19.5% (inactive). Take `COc1ccc2c(O)c(-c3c(C)cc(C)cc3C)c(=O)[nH]c2c1`: the inhibition is 10.4% (inactive).

Turning to `COc1ccc(/C=C(/NC(=O)c2ccco2)C(=O)Nc2ccc(C(=O)O)cc2)cc1`, the inhibition is -7.59% (inactive). For `O=C(O)c1ccc(N2CCc3ccccc32)c([N+](=O)[O-])c1` the value was 4.7% (inactive); for `COC(CNC(=O)c1ccc(N2CCc3ccccc32)c([N+](=O)[O-])c1)OC`, 10.7% (inactive); for `COCC(COS(N)(=O)=O)C(C)C` (stereo not given), 9.46% (inactive). On to `CCc1nc(N2CCN(C(=O)c3ccccc3)CC2)c2c3c(sc2n1)CCCC3`, for which the inhibition is 2.27% (inactive). For `Cc1c2ccccc2cc[n+]1CCCS(=O)(=O)[O-]` the value was 5.16% (inactive); for `CCOc1ccc(C(=O)Nc2ncn[nH]2)cc1`, -3.3% (inactive); for `CCC(CO)Oc1cc(NCc2ccccc2)c2ncn(C(C)C)c2c1` (stereo not given), 3.05% (inactive). On to `COc1cc(NCc2ccccc2)c2ncn(C(C)C)c2c1`, for which the inhibition is 0.83% (inactive). For `Cc1ccc2c(c1)c(N=Nc1cccc(C(=O)O)c1)c(O)n2C`, the inhibition is -0.45% (inactive).

As to `CC(=O)Nc1nonc1NC(=O)COc1ccccc1`, the inhibition was -0.08% (inactive). Then `CCC(C)[C@H](NC(=O)[C@@H]1Cc2c([nH]c3ccccc23)C2c3ccccc3C(=O)N21)C(=O)NCC1CCCO1` (stereo not given in full), with 0.06% (inactive); and `C=CCOC(=O)C1=C(C)Nc2nc3ccccc3n2C1c1ccncc1` (stereo not given), with -21.4% (inactive); and `O=C(CN1CCOCC1)N/N=C/c1c(O)ccc2ccccc12`, with 14.4% (inactive). For `Cc1cccc(/C=N/NC(=O)CN2CCCCCCC2)c1` the value was 5.95% (inactive). For `Cc1ccc2cc(/C=N/NC(=O)CN3CCCCC3)c(Cl)nc2c1` the value was 1.44% (inactive); for `O=C(CN1CCCc2ccccc21)N/N=C/c1c(O)ccc2ccccc12`, -3.7% (inactive). Turning to `COc1cc2oc3ccccc3c2cc1N(CC(=O)N(C)C)S(=O)(=O)c1ccc(C)cc1`, the inhibition was 1.98% (inactive). For `CCCCc1nnc(NC(=O)c2ccc(OCc3c(C)noc3C)cc2)s1` the value was 3.77% (inactive). As to `CCOC(=O)N1CCN(C(=O)c2ccc3c(Cl)c4c(nc3c2)CCCC4)CC1`, the inhibition was -2.68% (inactive).

For the molecule `CSCC[C@H](NC(=O)OC(C)(C)C)C(=O)N1CCC(C(=O)N[C@@H](C)C(=O)NC(C)c2ccccc2)CC1` (stereo not given in full), the inhibition is 4.49% (inactive). Take `CCc1ccc(CN(C)C(=O)c2ccc3c(=O)n4c(nc3c2)CCC4)cc1`: the inhibition was -7.99% (inactive). For `COc1cccc2c1C(=O)c1c(O)c3c(c(O)c1C2=O)C[C@@](O)(C(=O)CO)C[C@@H]3OC1CC(N)C(O)C(C)O1` (stereo not given in full), the inhibition was 15% (inactive).

With `COc1cccc2c1C(=O)c1c(O)c3c(c(O)c1C2=O)C[C@](O)(C(C)=O)C[C@H]3O[C@@H]1C[C@@H](N)[C@@H](O)[C@@H](C)O1`, the inhibition is 24.5% (inactive). For `CCCCC(=O)OCC(=O)C1(O)Cc2c(O)c3c(c(O)c2C(OC2CC(NC(=O)C(F)(F)F)C(O)C(C)O2)C1)C(=O)c1c(OC)cccc1C3=O` (stereo not given) the value was 14.4% (inactive). As to `COc1cccc2c1C(=O)c1c(O)c3c(c(O)c1C2=O)CC(O)(C(=O)CO)CC3OC1CC(N(C)C)C(O)C(C)O1` (stereo not given), the inhibition was 18.7% (inactive). For `COc1cccc2c1C(=O)c1c(O)c3c(c(O)c1C2=O)CC(O)(C(C)=O)CC3OC1CC(N(C)C)C(O)C(C)O1` (stereo not given) the value was 19.1% (inactive). Take `COc1cccc2c1C(=O)c1c(O)c3c(c(O)c1C2=O)C[C@@](O)(C(=O)CO)C[C@@H]3O[C@H]1C[C@H](N)[C@H](O)[C@H](C)O1`: the inhibition was 20.3% (inactive). For `COc1cccc2c1C(=O)c1c(O)c3c(c(O)c1C2=O)CC(O)(C(C)=O)CC3OC1CC(O)C(O)C(C)O1` (stereo not given) the value was 20.6% (inactive); for `C/C(=N\NC(=O)c1ccc(Cl)c(Cl)c1)c1cccc(NC(=O)C(C)C)c1`, -0.88% (inactive). For `COC(=O)CC1=C(C(=O)OC)C(c2ccc3c(c2)OCO3)C(C#N)=C(N)O1` (stereo not given), the inhibition was -5.88% (inactive).

As for `Cc1cc(C)c(NC(=O)c2ccc(CN3CCc4ccccc4C3)cc2)c(C)c1`, the inhibition was 12.4% (inactive). Then `COc1ccccc1/C=C/C=C1\Oc2c(ccc(O)c2CN2CCN(CCO)CC2)C1=O`, with 6.54% (inactive); and `CC(C)n1cc(C#N)c(N)n1`, with -24.1% (inactive). For `Cc1ccc2c(CN3CCCCC3C)cc(=O)oc2c1C` (stereo not given) the value was -6.02% (inactive); for `O=C(COC(=O)c1cccc(O)c1)Nc1ccc(Cl)cc1C(=O)c1ccccc1`, -7.75% (inactive); for `CSC1=NCCN1C(=O)c1c(-c2c(F)cccc2Cl)noc1C`, -23.1% (inactive). Then `Cc1ccc(C2C(N)C(=O)N2c2ccc(C)cc2)cc1` (stereo not given), with -20.6% (inactive). For `Cc1ccc(NC(=O)CN(C)C(=O)Cc2ccc(Cl)c(Cl)c2)cc1`, the inhibition was 9.85% (inactive).

As to `Cc1ccc(S(=O)(=O)NNC(=O)c2cnn(-c3ccc(Cl)cc3)c2C(F)(F)F)cc1`, the inhibition is -16.4% (inactive). For `Cc1cccc(C)c1NC(=O)CN(C)C(=O)c1cccc(S(=O)(=O)N2CCN(c3ccccc3)CC2)c1` the value was 1.58% (inactive).
